Screens from PubChem.
Most compounds without a hit are left out; they make up all but 5.7% or so of the library.
KB-3-1 cytotox = kills parental KB-3-1 adenocarcinoma cells | KB-3-1 viability, CellTiter-Glo ATP luminescence, 72 h | Potency, µM (doses to about 46.1 µM), hits mostly cytotoxic | 1.4% of 400,000 active | AID 1347075; also: nearly all actives have a fitted effect of over 60% in size
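Cytotoxicity measured as CellTiter-Glo luminescence after 72 h at 37 C. Compound titrations were pinned onto drug-naive KB-3-1 parental adenocarcinoma cells grown in DMEM with 10% FBS, and normalized data fitted to concentration-response curves.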
Nrf2 inh = Nrf2 pathway inhibition. A549 ARE-Fluc reporter, luciferase luminescence, 18-24 h. Potency, µM (titrated, usually from 46 µM), usual class: inhibitors. 2.1% of 360,000 active. AID 504444; also: nearly all actives have a fitted effect of over 60% in size
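Cells were seeded and rested 2 h, then exposed to compounds for 18-24 h. CellTiter-Fluor was read first as a viability measure. BugLite was added 15 min before the final luminescent read of ARE-luciferase activity in A549 cells.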
A549 tox = kills or reduces viability of A549 cells in Nrf2 counter-screen | A549 ARE-Fluc cells, CellTiter-Fluor viability, 18-24 h | Potency, µM (series often up to 46 µM), hits mostly inhibitors | 0.16% of 390,000 active | AID 504648
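A549 ARE_Fluc cells in 5% FBS OPTI-MEM were exposed to compounds in concentration-response for 18-24 h at 37 deg C. Viability was read by CellTiter-Fluor fluorescence (Ex 405/Em 525) after 30 min, before the luciferase read.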
Giardia killer = Giardia lamblia killing; 0.15% of 340,000 active; Giardia lamblia trophozoite viability; activity change, % at 7.66 µM, hits read low; AID 540267; in the data active = activity change below about -80%; inconclusive = between about -30% and that limit;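 also: parasites exposed to compound for two days anaerobically before the ATP read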
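Giardia lamblia trophozoites (100 cells/well) were incubated with compounds for 48 h at 37 deg C under anaerobic conditions. Viability was read as ATP content by one-step luminescence after 15-30 min at room temperature.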
PI4K2A inh = PI4K2A (human) kinase inhibition. Q9BTU6. purified PI4K2A, ADP-Glo luminescence, 1 h; hits give low values. activity change, negative = inhibition, % at 76.9 µM. 0.13% of 420,000 active. AID 1346378; in the data active = activity change below about -50%; inconclusive = mostly about -30% to -49%
Target sequence (Q9BTU6 whole entry, looked up): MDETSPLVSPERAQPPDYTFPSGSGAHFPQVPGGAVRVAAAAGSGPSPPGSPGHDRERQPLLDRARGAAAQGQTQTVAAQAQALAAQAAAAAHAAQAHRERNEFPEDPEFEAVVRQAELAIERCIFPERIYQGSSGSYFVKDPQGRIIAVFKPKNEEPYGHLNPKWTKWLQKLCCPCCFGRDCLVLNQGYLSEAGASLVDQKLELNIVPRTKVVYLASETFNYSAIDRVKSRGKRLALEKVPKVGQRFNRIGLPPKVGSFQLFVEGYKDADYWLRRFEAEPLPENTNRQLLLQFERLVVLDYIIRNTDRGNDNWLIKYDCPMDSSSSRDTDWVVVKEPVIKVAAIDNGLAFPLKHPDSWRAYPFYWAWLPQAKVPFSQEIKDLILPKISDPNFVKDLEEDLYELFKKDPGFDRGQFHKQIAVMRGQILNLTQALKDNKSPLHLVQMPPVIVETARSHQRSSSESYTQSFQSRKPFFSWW
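PI4K2A activity was measured by ADP-Glo luminescence: enzyme (4 ug/mL stock) and phosphatidylinositol (1.2 mM stock) in Tris pH 7.5/MgCl2/EGTA/Triton X-100 buffer were reacted with ATP (300 microM stock) for one hour at ambient temperature.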
KB-V1 MDR tox = kills drug-selected multidrug resistant KB-V1 cells | KB-V1 MDR cells viability, CellTiter-Glo, 72 h | Potency, µM (top dose mostly 46.1 µM), actives largely listed as cytotoxic | 3.4% of 400,000 active | AID 1347076; also: nearly all actives have a fitted effect of over 60% in size
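KB-V1, DMEM (no phenol red) + 10% FBS; cpd pin-transferred, titration series; 72 h, 37 degrees C; CellTiter-Glo, luminescence. Data normalized, curve-fit.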
A number is an active result; . = inactive; ? = inconclusive; / = no result shown; ! = repeats disagree. Unless noted, calls follow the shape of the dose curve; as a rule, active = well fitted curve in the direction sought with a large enough effect; inconclusive = small, poorly fitted or top-dose-only effect, or another doubt; inactive = no such curve, though single readings can be large; an effect the other way counts as inactive or inconclusive.

SMILES	KB-3-1 cytotox	Nrf2 inh	A549 tox	Giardia killer	PI4K2A inh	KB-V1 MDR tox
O=C(NC1CCCCC1)c1cccs1	.	.	.	.	.	.
O=c1cccccc1NCc1ccccc1	.	.	.	.	.	.
CCCCC(=O)NC(c1ccc(OC)c(OC)c1)c1c(O)ccc2ccccc12 (centres undefined)	.	.	.	.	.	15µM
COc1ccc(-c2noc(C3CCCN(C(=O)Nc4cc(C)cc(C)c4)C3)n2)cc1 (centres undefined)	/	/	/	/	.	/
CCc1ccc(-c2cc(C(=O)Nn3cnnc3)c3ccccc3n2)cc1	?	9.2µM	.	-100.1	.	?
CCN(c1ccccc1)S(=O)(=O)c1ccc(N)c(OC)c1	16µM	.	.	.	.	23µM
O=C(Nc1ccc(-c2csc(Nc3ccccc3)n2)cc1)c1cc([N+](=O)[O-])cc(C(F)(F)F)c1	14.6µM	?	.	.	.	?
COc1ccccc1NC(=S)OC1CCC12CCC(c1ccccc1)CC2 (centres undefined)	/	/	/	/	.	/
COc1ccc(OCC(=O)OCC(=O)NC2CCCCC2C)cc1 (centres undefined)	.	.	.	.	.	?
COc1cc(-c2noc(C)c2/C=C/c2ccc(N)cc2)cc(OC)c1OC	0.26µM!	?	.	.	.	0.58µM!
Fc1ccccc1-c1nnc2c3ccccc3nc(N3CCOCC3)n12	.	.	.	.	.	.
NC(=O)CSc1nc2ccc([N+](=O)[O-])cc2[nH]1	.	.	.	.	.	.
CCCCN(C(=O)NC(=O)Nc1nc2ccc(OC)cc2s1)S(C)(=O)=O	?	?	.	.	.	9.2µM
O=C(CCCOc1ccccc1)Nc1cccc(S(=O)(=O)N2CCCCC2)c1	.	.	.	.	.	.
CCc1cc2c(=O)c(-c3nc(C)cs3)c(CCCC(=O)O)oc2cc1O	.	.	.	.	.	.
CCOc1cc(CN2CCN(c3cccc(C(F)(F)F)c3)CC2)ccc1OC	.	.	.	.	.	?
Cc1ccc(C(=O)N2CC3(C(C)C)CN(C(=O)c4ccc(C)cc4)CC(C(C)C)(C2)C3=O)cc1	.	.	.	.	.	.
C/C(=N\NC(=S)Nc1ccc(F)cc1)c1ccc2c(c1)OCCO2	?	.	.	.	.	12µM
c1ccc(N2CCN(c3ncnc4c3oc3ccccc34)CC2)cc1	.	.	.	.	.	16.4µM
CC(=O)Nc1sc2c(c1-c1nc3ccccc3s1)CCCNC2	/	/	/	/	.	/
CCOc1ccc(S(=O)(=O)Nc2cccc(Cl)c2)cc1	?	13µM	?	.	.	?
C#CCCC(=O)O[C@H]1CCC[C@@]2(C(=O)N(Cc3ccccc3)c3ccccc32)[C@H]1NC(=O)CCc1ccccc1	/	/	/	/	.	/
CCc1nn2c(=O)cc(COC(=O)c3cccs3)nc2s1	/	?	.	/	.	/
CCOc1ccccc1C(=O)Oc1c(S(=O)(=O)c2ccc(C)cc2)c(C)nn1-c1ccccc1	.	.	.	/	.	.
Cc1nc2nc(-c3ccccc3)cn2nc1C	.	.	?	.	.	21µM
SMILES	KB-3-1 cytotox	Nrf2 inh	A549 tox	Giardia killer	PI4K2A inh	KB-V1 MDR tox
COc1ccc(NC(=O)COc2ccccc2C(N)=O)cc1S(=O)(=O)N1CCCCC1	.	/	/	/	.	.
O=C(Nc1ccc(C(=O)N2CCCCC2)cc1)c1ccccc1	.	.	.	.	?	.
C#CC(C)(CC)NC(=O)Cn1nnc(-c2ccc(OCc3ccccc3F)cc2)n1 (centres undefined)	.	.	.	/	.	.
O=C(/C=C/Nc1ccc(F)cc1Br)c1ccccc1	.	?	.	-89	?	?
CCOc1ccccc1CNS(=O)(=O)c1ccc(-c2cnc(C3CC3)o2)cc1	1.16µM	.	.	.	.	1.46µM!
O=C(Nc1ccc(F)cc1F)N1CCN(c2ncccn2)CC1	.	.	.	.	.	.
Cc1ccc(C2CC(=O)Nc3cc4c(cc32)OCCO4)cc1Br (centres undefined)	?	18µM	.	/	.	.
Cc1[nH]n(-c2nc(-c3cccc([N+](=O)[O-])c3)cs2)c(=O)c1C	.	.	.	.	.	16µM
CC1(C)CC(=O)c2cc(OCC(=O)N3CCCCCC3)ccc2O1	.	?	.	.	.	18µM
CCN(Cc1nc2ccccc2c(=O)[nH]1)C(=O)c1ccc(C)c(NC(=O)c2ccco2)c1	?	16µM	.	.	.	.
CN1CCN(c2oc(-c3cccs3)nc2S(=O)(=O)c2ccccc2)CC1	.	.	.	.	.	13µM
O=C(CCc1ccccc1)NC(=S)Nc1cc(C(F)(F)F)ccc1N1CCOCC1	?	?	.	.	.	?
CCC(C)(C)NC(=O)C(c1ccc(C)cc1)N(Cc1cccs1)C(=O)c1ccc2c(c1)OCCO2 (centres undefined)	.	?	.	.	.	18µM
CC1CCN(c2c(NCc3ccc(C(=O)N4CCc5ccccc54)cc3)c(=O)c2=O)CC1	1.64µM	.	.	.	.	.
Cc1cccc(NC(=O)C2(c3cccs3)CCOCC2)n1	.	.	.	.	.	16µM
Nc1cc(S(=O)(=O)N2CCN(S(=O)(=O)c3ccc4c(c3)OCCO4)CC2)ccn1	/	.	.	/	/	/
O=C(CNc1ccccc1)N/N=C/c1ccc([N+](=O)[O-])cc1	.	.	.	.	.	.
Cc1ccc2cc(CN(c3ccccc3)S(=O)(=O)c3ccccc3)c(=O)[nH]c2c1	.	.	.	.	.	.
C=CCN(CC=C)C(=O)c1ccc(OC2CCN(S(=O)(=O)N(C)C)CC2)cc1	?	.	.	.	.	21µM
CC(=O)c1c(C)[nH]c(C(=O)OCCOc2ccccc2)c1C	?	?	.	.	.	6.5µM
COC(=O)Cn1c(SCCOc2ccccc2Cl)nc2ccccc21	.	23µM	.	/	.	.
COc1ccccc1NC(=O)CSc1nnc(-c2ccccc2C)o1	.	?	.	/	.	.
O=[N+]([O-])c1ccc(/C=N/Nc2nc(N3CCCCC3)nc(N3CCCCC3)n2)cc1	.	.	.	.	.	.
COc1cc2c(cc1OC)C(C)N(C(=O)c1cc3c(C)cc(C)cc3[nH]1)CC2 (centres undefined)	?	15µM	.	.	.	?
O=S1(=O)N=C(Oc2ccc(-c3ccccc3)cc2)c2ccccc21	.	.	.	/	/	.
Cc1nc(-c2ccc(C(=O)N3CCCC3)cc2)cs1	.	?	.	.	-56	?
